The record followed here is the supplement of paper PMC10037445.

Structures are written as SMILES. In all, about 2,900 compounds were measured (“NF-kB SEAP reporter activity, fold change vs agonist alone”: median about 0.99, highest 2% from about 2.6 on). The entries come from a sample that favours the highest values as a whole.

The subject of assay [1] is RAW-Dual. Kind of assay: NF-kB SEAP reporter activity, fold change vs agonist alone; higher = enhanced NF-kB activity. The conditions noted are these: cytotoxicity flag (confluency mask): not cytotoxic. In short, it runs like this:
(§1)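 After 50 nL of library stock was delivered by pin tool to RAW-Dual macrophages (50,000 cells/well, DMEM, 384-well plates), a PRR agonist was added 1 h later and the plates were kept at 37 °C, 5% CO2. Twenty hours later, IRF was read from supernatant by QuantiLuc luminescence and NF-κB by QuantiBlue absorbance at 620 nm. Reporter activity is stated as fold change over agonist-alone wells. Wells with IncuCyte confluency under 70% of agonist controls in both mask sets were counted as cytotoxic.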

Assay [2] has as its system RAW-Dual. In words: NF-kB SEAP reporter activity, fold change vs agonist alone; cytotoxicity flag (confluency mask): not cytotoxic; higher = enhanced NF-kB activity. The gist of the method:
as §1

The mark [3] stands for this setting: library stock concentration (final ~1000-fold dilution): 10 mM water, agonist: Imiquimod (TLR7) […].
Setting [4] is: library stock concentration (final ~1000-fold dilution): 10 mM water, agonist: MPLA (TLR4) […].
Where [5] appears, read: agonist: ODN 1826 (TLR9) 0.5 ug/mL.
Setting [6] is: agonist: Pam2CSK4 (TLR2/6) 0.1 ug/mL.
The mark [7] stands for this setting: agonist: Pam3CSK4 (TLR2/1) 0.1 ug/mL.
The mark [8] stands for this setting: library stock concentration (final ~1000-fold dilution): 10 mM, agonist: Imiquimod (TLR7) […].
The mark [9] stands for this setting: library stock concentration (final ~1000-fold dilution): 10 mM, agonist: MPLA (TLR4) […].

For `CNC1C(O)C(OC2C(NC(=O)C(O)CN)CC(N)C(OC3OC(CN)C(O)C(O)C3O)C2O)OCC1(C)O.O=S(=O)(O)O` (stereo not drawn), the “NF-kB SEAP reporter activity” value in the assay on RAW-Dual [1] (setting [3]) turned out to be 0.944; in the assay on RAW-Dual [1] (setting [4]), 1.01.

For `CNC1C(O)C(OC2C(NC(=O)C(O)CN)CC(N)C(OC3OC(CN)C(O)C(O)C3O)C2O)OCC1(C)O.O=S(=O)(O)O` (stereo not drawn) (library stock concentration (final ~1000-fold dilution): 10 mM water), the “NF-kB SEAP reporter activity” value turned out to be 1.03 with RAW-Dual [2] (agonist: LPS (TLR4) 0.1 ug/mL), 1.09 with RAW-Dual [2] (setting [5]), 1.3 in the assay with RAW-Dual [2] (setting [6]) and 1.14 in the assay on RAW-Dual [2] (setting [7]).

On to `COc1ccc(C(NC(=O)c2cnc(-c3cccnn3)nc2O)c2ccc(OC)cc2)cc1`, for which the “NF-kB SEAP reporter activity” value with RAW-Dual [1] (setting [8]) was found to be 0.974; with RAW-Dual [1] (setting [9]), 1.03.

For `COc1ccc(C(NC(=O)c2cnc(-c3cccnn3)nc2O)c2ccc(OC)cc2)cc1` (library stock concentration (final ~1000-fold dilution): 10 mM), the “NF-kB SEAP reporter activity” value came out at 2.9 in the assay on RAW-Dual [2] (agonist: LPS (TLR4) 0.1 ug/mL), 0.861 in the assay on RAW-Dual [2] (setting [5]), 0.898 with RAW-Dual [2] (setting [6]) and 1.02 with RAW-Dual [2] (setting [7]).

For the compound `O=C(O)c1ccc(Br)c(O)c1` (library stock concentration (final ~1000-fold dilution): 10 mM), the “NF-kB SEAP reporter activity” value with RAW-Dual [2] (agonist: LPS (TLR4) 0.1 ug/mL) was found to be 1.11; in the assay with RAW-Dual [2] (setting [5]), 0.975; in the assay on RAW-Dual [2] (setting [6]) it was 1.09; with RAW-Dual [2] (setting [7]) it was 0.729.

Consider `O=C(O)c1ccc(Br)c(O)c1`, for which the “NF-kB SEAP reporter activity” value in the assay on RAW-Dual [1] (setting [9]) was 1.11.

As for `O=C(/C=C/c1ccc(O)c(O)c1)O[C@@H]1CC(O)(C(=O)O)C[C@@H](OC(=O)/C=C/c2ccc(O)c(O)c2)C1O` (stereo partly drawn) (library stock concentration (final ~1000-fold dilution): 10 mM), the “NF-kB SEAP reporter activity” value in the assay with RAW-Dual [2] (agonist: LPS (TLR4) 0.1 ug/mL) is 1.24; in the assay with RAW-Dual [2] (setting [5]), 1.04; with RAW-Dual [2] (setting [6]) it was 1.11; with RAW-Dual [2] (setting [7]), 1.18.

For the compound `O=C(/C=C/c1ccc(O)c(O)c1)O[C@@H]1CC(O)(C(=O)O)C[C@@H](OC(=O)/C=C/c2ccc(O)c(O)c2)C1O` (stereo partly drawn), the entries for the “NF-kB SEAP reporter activity” value in the assay on RAW-Dual [1] (setting [8]) and with RAW-Dual [1] (setting [9]) were 0.841 and 1.01, respectively.

Take `CC(C)NC(=O)C1CCC(n2c(=NC(=O)c3ccc(F)cc3)[nH]c3ccc(CN4CCC(C(C)(C)O)CC4)cc32)CC1` (stereo not drawn): the “NF-kB SEAP reporter activity” value in the assay on RAW-Dual [1] (setting [8]) is 1.44; in the assay with RAW-Dual [1] (setting [9]), 0.822.

For the compound `CC(C)NC(=O)C1CCC(n2c(=NC(=O)c3ccc(F)cc3)[nH]c3ccc(CN4CCC(C(C)(C)O)CC4)cc32)CC1` (stereo not drawn) (library stock concentration (final ~1000-fold dilution): 10 mM), the “NF-kB SEAP reporter activity” value in the assay with RAW-Dual [2] (agonist: LPS (TLR4) 0.1 ug/mL) is 1.17; in the assay with RAW-Dual [2] (setting [5]), 0.713; in the assay on RAW-Dual [2] (setting [6]), 1.24; with RAW-Dual [2] (setting [7]) it was 2.16.

With `Cc1cc(Nc2cc(Cl)nc(Oc3ccc([N+](=O)[O-])cc3)n2)n[nH]1` (library stock concentration (final ~1000-fold dilution): 10 mM), the “NF-kB SEAP reporter activity” value came out at 3.28 in the assay with RAW-Dual [2] (agonist: LPS (TLR4) 0.1 ug/mL), 2.32 in the assay on RAW-Dual [2] (setting [5]), 1.82 in the assay on RAW-Dual [2] (setting [6]) and 2.92 in the assay with RAW-Dual [2] (setting [7]).

Consider `Cc1cc(Nc2cc(Cl)nc(Oc3ccc([N+](=O)[O-])cc3)n2)n[nH]1`, for which the “NF-kB SEAP reporter activity” value with RAW-Dual [1] (setting [8]) turned out to be 1.24; in the assay with RAW-Dual [1] (setting [9]) it was 2.16.

For `Cc1cc(Nc2nc(NC(C)c3ccc(F)cc3)c(C#N)cc2F)n[nH]1` (stereo not drawn) (library stock concentration (final ~1000-fold dilution): 10 mM), the “NF-kB SEAP reporter activity” value in the assay with RAW-Dual [2] (agonist: LPS (TLR4) 0.1 ug/mL) turned out to be 1.87; in the assay on RAW-Dual [2] (setting [5]), 0.965; in the assay with RAW-Dual [2] (setting [6]), 1.44; in the assay with RAW-Dual [2] (setting [7]), 0.993.

On to `Cc1cc(Nc2nc(NC(C)c3ccc(F)cc3)c(C#N)cc2F)n[nH]1` (stereo not drawn), for which the “NF-kB SEAP reporter activity” value with RAW-Dual [1] (setting [8]) was found to be 1; in the assay with RAW-Dual [1] (setting [9]) it was 0.984.

Turning to `O=C(O)[C@H](O)Cc1ccc(O)c(O)c1`, the “NF-kB SEAP reporter activity” value amounted to 0.919 in the assay with RAW-Dual [1] (setting [3]) and 1.04 in the assay with RAW-Dual [1] (setting [4]).

In the case of `O=C(O)[C@H](O)Cc1ccc(O)c(O)c1` (library stock concentration (final ~1000-fold dilution): 10 mM water), the “NF-kB SEAP reporter activity” value amounted to 1.19 in the assay on RAW-Dual [2] (agonist: LPS (TLR4) 0.1 ug/mL), 1.22 in the assay on RAW-Dual [2] (setting [5]), 1.1 in the assay on RAW-Dual [2] (setting [6]) and 1 with RAW-Dual [2] (setting [7]).

As for `COc1nc2ccc(Br)cc2cc1C(c1ccccc1)C(O)(CCN(C)C)c1cccc2ccccc12` (stereo not drawn), the “NF-kB SEAP reporter activity” value in the assay with RAW-Dual [1] (setting [8]) came out at 0.771; with RAW-Dual [1] (setting [9]), 0.783.

Turning to `COc1nc2ccc(Br)cc2cc1C(c1ccccc1)C(O)(CCN(C)C)c1cccc2ccccc12` (stereo not drawn) (library stock concentration (final ~1000-fold dilution): 10 mM), the “NF-kB SEAP reporter activity” value in the assay on RAW-Dual [2] (agonist: LPS (TLR4) 0.1 ug/mL) stood at 0.761; with RAW-Dual [2] (setting [5]) it was 0.86; in the assay on RAW-Dual [2] (setting [6]) it was 0.78; in the assay on RAW-Dual [2] (setting [7]), 0.531.
